PubChem BioAssay
Active and inactive are the calls of the source.

How the values were obtained:
Albumin (Bos taurus) = Albumin (Bos taurus) (UniProt P02769); assay: bovine serum albumin binders on microarray, profiling panel, artefact control for SMM control protein annotation, biochemical, small-molecule microarray, Alexa647 label, 635/667 nm fluorescence (AID 1118); conditions: BSA-A647 binding, fluorescence 635 nm, higher = more signal;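 note: score merges 667 nm emission intensity and signal-to-noise per printed compound spot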
Sequence of Albumin (Bos taurus) (P02769 whole entry, looked up): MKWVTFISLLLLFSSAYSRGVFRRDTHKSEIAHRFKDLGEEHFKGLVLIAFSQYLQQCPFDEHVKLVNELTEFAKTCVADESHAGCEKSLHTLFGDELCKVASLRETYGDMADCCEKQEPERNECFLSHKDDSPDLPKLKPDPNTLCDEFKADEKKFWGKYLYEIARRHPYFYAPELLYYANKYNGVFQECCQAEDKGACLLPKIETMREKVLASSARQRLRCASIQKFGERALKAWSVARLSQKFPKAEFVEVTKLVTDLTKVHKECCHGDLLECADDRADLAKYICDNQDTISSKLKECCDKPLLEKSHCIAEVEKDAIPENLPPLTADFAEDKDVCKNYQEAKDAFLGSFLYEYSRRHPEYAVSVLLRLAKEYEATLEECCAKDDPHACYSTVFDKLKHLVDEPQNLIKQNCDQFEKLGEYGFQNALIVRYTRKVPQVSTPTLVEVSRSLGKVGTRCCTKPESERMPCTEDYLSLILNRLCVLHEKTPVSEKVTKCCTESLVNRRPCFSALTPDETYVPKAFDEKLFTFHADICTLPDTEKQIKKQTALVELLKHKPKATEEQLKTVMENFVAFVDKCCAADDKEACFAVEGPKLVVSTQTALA

[1] = small-molecule microarray binders of probe aXIP, primary screen, biochemical, NeuroSMM set, 635/667 nm fluorescence (AID 1119); conditions: higher = more signal, called active from +8 up or from −8 down;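 note: probe is the protein aXip251-270 applied at 1 µg/mL to compound-printed slides; binding of probe to printed compounds measured as 667 nm fluorescence plus signal to noise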
[2] = small-molecule binders of probe aNOTCH3, primary screen, biochemical, small-molecule microarray, 635/667 nm fluorescence (AID 1120); conditions: higher = more signal;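 note: probe is a biotin-tagged antibody raised against NOTCH3 rather than NOTCH3 protein; score merges spot fluorescence near 667 nm with spot signal to noise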
[3] = small-molecule binders of probe aNOTCH2, primary screen, biochemical, small-molecule microarray, 635/667 nm fluorescence (AID 1121); conditions: higher = more signal;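 note: score merges feature fluorescence read at 667 nm with its signal to noise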
[4] = biological target: Carbonic anhydrase 2 (Homo sapiens) (UniProt P00918); assay: CAII small-molecule binders, profiling panel, biochemical, small-molecule microarray, Alexa647-labelled CAII (AID 1122); conditions: CAII-A647 binding fluorescence, higher = more signal
[5] = COS7 lysate on small-molecule microarray, probe aHis, 635 nm (AID 1123); conditions: COS7 cell lysate, fluorescence, higher = more signal;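 note: z-score combines 667nm fluorescence intensity with signal-to-noise per printed compound spot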
[6] = compound binding in COS7 lysate, probe aLAP1, primary screen, cell lysate, small-molecule microarray (AID 1124); conditions: probe aLAP1, fluorescence, higher = more signal;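 note: lysate comes from COS7 cells expressing LAP1 and is applied at 0.3 µg/mL; score merges spot fluorescence near 667 nm with signal-to-noise over triplicate slides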
Sam68 (KHDRBS1) = assay: Sam68 small-molecule binders, primary screen, biochemical, small-molecule microarray, 635 nm fluorescence (AID 1125); conditions: small-molecule microarray binding, higher = more signal;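 note: score merges 667 nm channel intensity with signal to noise over triplicate slides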
[7] = tested on: Chordin-like protein 2 (CHRDL2); assay: CHRDL2 small-molecule binders, primary screen, biochemical, small-molecule microarray, 635 nm fluorescence (AID 1126); conditions: small-molecule microarray binding, fluorescence 635 nm; higher = more signal;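 note: printed compound slides probed with Chrdl2 protein at 4 µg/mL for 1 h at 4 C; score merges 667 nm emission intensity with signal to noise over three replicate slides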
[8] = biological target: Concanavalin-A (Canavalia ensiformis) (UniProt P02866); assay: ConA small-molecule binders, primary screen, artefact control for SMM control protein annotation, biochemical, small-molecule microarray, Alexa647 label, 635 nm (AID 1127); conditions: ConA-A647 binding fluorescence, higher = more signal;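 note: z combines 667 nm emission intensity with signal-to-noise across three replicate slides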
Sequence of Concanavalin-A (Canavalia ensiformis) (P02866 whole entry, looked up): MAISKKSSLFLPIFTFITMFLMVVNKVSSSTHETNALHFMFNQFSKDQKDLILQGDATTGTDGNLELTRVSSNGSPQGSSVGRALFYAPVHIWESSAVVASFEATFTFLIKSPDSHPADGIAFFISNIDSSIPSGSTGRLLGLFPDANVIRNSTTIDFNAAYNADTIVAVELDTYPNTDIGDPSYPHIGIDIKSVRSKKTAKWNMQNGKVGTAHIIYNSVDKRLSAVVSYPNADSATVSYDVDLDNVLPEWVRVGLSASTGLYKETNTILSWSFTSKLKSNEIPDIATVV

[9] = anti-His antibody binders, primary screen, artefact control for SMM control protein annotation, biochemical, small-molecule microarray, 635 nm fluorescence (AID 1128); conditions: anti-His Alexa647 antibody binding, higher = more signal;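 note: score merges feature fluorescence with signal-to-noise for each printed compound spot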
[10] = tested on: Human papillomavirus type 1a E7 protein (residues 1-88); assay: HPV1a E7 small-molecule binders, primary screen, biochemical, small-molecule microarray, residues 1-88, 635 nm (AID 1129); conditions: small-molecule microarray binding, fluorescence 635 nm; higher = more signal
[11] = biological target: Focal adhesion kinase 1 (Homo sapiens) (UniProt Q05397); assay: small-molecule microarray binders of FAK, primary screen, biochemical, 635/667 nm fluorescence, BSA, DTT (AID 1130); conditions: PTK2 binding, 635 nm fluorescence, higher = more signal;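 note: composite of spot emission at 667 nm and signal to noise over triplicate slides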
Sequence of Focal adhesion kinase 1 (Homo sapiens) (Q05397 whole entry, looked up): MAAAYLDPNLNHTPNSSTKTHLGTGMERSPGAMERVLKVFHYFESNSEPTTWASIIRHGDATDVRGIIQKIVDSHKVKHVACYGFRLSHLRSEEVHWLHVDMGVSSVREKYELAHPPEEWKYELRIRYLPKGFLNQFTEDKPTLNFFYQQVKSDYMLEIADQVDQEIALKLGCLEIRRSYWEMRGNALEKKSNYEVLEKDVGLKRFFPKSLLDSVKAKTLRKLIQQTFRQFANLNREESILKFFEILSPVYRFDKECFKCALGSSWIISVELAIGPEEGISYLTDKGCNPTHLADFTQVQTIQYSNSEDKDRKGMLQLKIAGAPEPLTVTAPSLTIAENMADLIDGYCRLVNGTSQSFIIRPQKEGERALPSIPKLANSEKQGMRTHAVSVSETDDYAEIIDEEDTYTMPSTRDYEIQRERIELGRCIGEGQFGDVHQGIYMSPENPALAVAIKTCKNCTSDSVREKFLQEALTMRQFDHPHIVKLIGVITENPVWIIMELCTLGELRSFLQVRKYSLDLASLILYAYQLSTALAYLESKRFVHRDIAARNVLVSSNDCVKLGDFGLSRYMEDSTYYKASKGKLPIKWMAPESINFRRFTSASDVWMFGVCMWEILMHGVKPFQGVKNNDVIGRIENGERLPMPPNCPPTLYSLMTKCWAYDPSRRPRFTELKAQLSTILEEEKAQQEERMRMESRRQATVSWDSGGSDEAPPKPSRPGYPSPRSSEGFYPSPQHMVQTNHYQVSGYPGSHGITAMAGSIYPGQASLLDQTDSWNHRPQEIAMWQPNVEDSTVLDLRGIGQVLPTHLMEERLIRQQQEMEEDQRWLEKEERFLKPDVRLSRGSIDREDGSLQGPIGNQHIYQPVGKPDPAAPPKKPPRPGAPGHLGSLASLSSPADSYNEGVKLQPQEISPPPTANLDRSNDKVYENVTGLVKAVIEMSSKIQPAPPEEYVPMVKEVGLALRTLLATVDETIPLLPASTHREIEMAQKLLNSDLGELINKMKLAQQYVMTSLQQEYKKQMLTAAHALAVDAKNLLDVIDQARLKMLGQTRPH

[12] = tested on: Fibrinogen (Alexa647-labelled); assay: fibrinogen binders on compound microarrays, profiling panel, artefact control for SMM control-protein annotation, biochemical, small-molecule microarray, 635/667 nm fluorescence (AID 1131); conditions: fibrinogen-A647 binding fluorescence, higher = more signal;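 note: z-score merges 667 nm fluorescence with per-spot signal-to-noise over triplicate slides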
[13] = biological target: Follistatin (Homo sapiens) (UniProt P19883); assay: follistatin binders on small-molecule microarrays, primary screen, biochemical, small-molecule microarray, 635/667 nm fluorescence (AID 1132); conditions: FST binding, 635 nm fluorescence, higher = more signal
Sequence of Follistatin (Homo sapiens) (P19883 whole entry, looked up): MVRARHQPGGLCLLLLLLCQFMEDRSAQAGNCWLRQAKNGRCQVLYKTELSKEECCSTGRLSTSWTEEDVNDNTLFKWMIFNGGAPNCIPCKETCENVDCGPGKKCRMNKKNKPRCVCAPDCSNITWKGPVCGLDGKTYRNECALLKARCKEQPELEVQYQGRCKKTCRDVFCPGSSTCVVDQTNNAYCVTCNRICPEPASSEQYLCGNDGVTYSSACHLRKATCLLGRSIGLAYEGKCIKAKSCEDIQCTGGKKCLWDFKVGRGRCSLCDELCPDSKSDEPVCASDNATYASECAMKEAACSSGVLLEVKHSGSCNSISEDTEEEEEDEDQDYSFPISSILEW

[14] = biological target: Fibroblast growth factor 2 (Homo sapiens) (UniProt P09038); assay: FGF2 binders on small-molecule microarrays, primary screen, biochemical, small-molecule microarray, 635/667 nm fluorescence (AID 1133); conditions: small-molecule microarray binding, FGF2, fluorescence 635/667; higher = more signal
Sequence of Fibroblast growth factor 2 (Homo sapiens) (P09038 whole entry, looked up): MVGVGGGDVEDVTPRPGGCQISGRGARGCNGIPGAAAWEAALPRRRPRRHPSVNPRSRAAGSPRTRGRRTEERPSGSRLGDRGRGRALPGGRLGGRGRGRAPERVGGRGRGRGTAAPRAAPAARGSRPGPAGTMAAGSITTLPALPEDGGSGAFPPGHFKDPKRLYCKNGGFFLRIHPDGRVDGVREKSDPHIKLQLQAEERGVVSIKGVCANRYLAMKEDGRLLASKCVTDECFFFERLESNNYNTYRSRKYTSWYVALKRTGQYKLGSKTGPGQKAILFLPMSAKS

[15] = mitochondrial membrane potential change in A549 cells, profiling panel, cell-based, JC-1 fluorescence, basal, 24 h, 100 nL (AID 1138); conditions: higher = more signal;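 note: A549 lung adenocarcinoma cells under basal conditions with no added stimulus; test concentration not given here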
Lefty1 = Lefty1 binders on small-molecule microarrays, primary screen, biochemical, small-molecule microarray, 635/667 nm fluorescence (AID 1139); conditions: small-molecule microarray binding, fluorescence 635/667; higher = more signal
[16] = tested on: wheat germ agglutinin (Triticum aestivum), Alexa647-labelled; assay: wheat germ agglutinin binders on compound microarrays, profiling panel, artefact control for SMM control-protein annotation, biochemical, small-molecule microarray, 635/667 nm fluorescence (AID 1140); conditions: WGA-A647 binding, 635 nm fluorescence, higher = more signal;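 note: score merges 667 nm feature emission with signal to noise over triplicate slides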
[17] = biological target: Luciferin 4-monooxygenase (Photinus pyralis) (UniProt P08659); assay: firefly luciferase enzyme inhibitors, primary screen, biochemical, luminescence, purified enzyme, 2006 set (AID 1141); conditions: SteadyGlo luminescence, 30 min, higher = more signal, called active from +8 up or from −8 down;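 note: cell-free assay with purified firefly luciferase at 100 ng per well in PBS; test concentration not given here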
Sequence of Luciferin 4-monooxygenase (Photinus pyralis) (P08659 whole entry, looked up): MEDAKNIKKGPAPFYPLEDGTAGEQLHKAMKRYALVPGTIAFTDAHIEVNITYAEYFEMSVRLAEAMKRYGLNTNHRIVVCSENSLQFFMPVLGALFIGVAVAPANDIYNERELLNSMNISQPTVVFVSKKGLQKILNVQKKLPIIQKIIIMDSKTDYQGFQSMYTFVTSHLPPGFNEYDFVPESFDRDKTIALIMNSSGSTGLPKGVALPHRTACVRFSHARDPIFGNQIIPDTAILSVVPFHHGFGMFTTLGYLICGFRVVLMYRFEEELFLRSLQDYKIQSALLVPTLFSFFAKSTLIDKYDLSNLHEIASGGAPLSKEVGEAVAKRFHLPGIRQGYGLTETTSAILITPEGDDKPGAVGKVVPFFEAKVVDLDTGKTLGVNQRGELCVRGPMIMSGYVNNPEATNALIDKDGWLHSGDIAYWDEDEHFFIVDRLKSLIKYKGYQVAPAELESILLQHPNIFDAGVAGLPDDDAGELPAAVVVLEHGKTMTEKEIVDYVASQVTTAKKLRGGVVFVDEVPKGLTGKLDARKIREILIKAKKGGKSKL

Row | Compound | composite z-score (Albumin (Bos taurus)) | composite Z-score [1] | composite z-score [2] | composite z-score [3] | composite z-score [4] | composite z-score [5] | composite z-score [6] | composite z-score (Sam68 (KHDRBS1)) | composite z-score [7] | composite z-score [8] | composite z-score [9] | composite z-score [10] | composite z-score [11] | composite z-score [12] | composite z-score [13] | composite z-score [14] | z-score [15] | composite z-score (Lefty1) | composite z-score [16] | z-score [17]
1 | CCCCCCc1nc(-c2cc(C)c(OC)c(C)c2)cc2c1[Si](C(C)C)(C(C)C)OC2 | -0.623 | 0.244 (inactive) | -0.0111 | -0.113 | 0.0878 | -0.241 | -0.0553 | 0.363 | 0.119 | 0.208 | -0.164 | 0.103 | 0.0497 | -0.419 | 0.578 | -0.143 | -0.693 | 0.275 | -0.239 | 1 (inactive)
2 | CN1C(=O)C2C=CC(C(O)c3ccc([N+](=O)[O-])cc3)N(N3CCCCC3)C2C1=O (stereo not given) | 0.818 | -0.0829 (inactive) | 0.246 | 0.0791 | 0.673 | 1.55 | 0.761 | 1.26 | 0.172 | 1.09 | 0.922 | 1.18 | 0.115 | 0.938 | 1.12 | 0.651 | -0.39 | -0.0977 | 0.913 | -0.661 (inactive)
3 | COc1ccccc1CN1C(=O)c2ccccc2[C@@H](C(=O)NC2CC2)[C@@H]1c1ccc(CO)cc1 | -1.07 | 0.0824 (inactive) | 0.0522 | -0.0449 | 0.602 | 1.05 | 0.849 | 1.31 | 0.837 | 1.14 | 2.77 | 1.23 | 0.344 | 0.725 | 1.42 | 1.66 | 1.76 | 1.5 | 0.85 | -0.659 (inactive)
4 | COc1ccc(C(=O)Nc2ccc(CN3C(=O)[C@]4(O[C@H](CCO)[C@@H]([Si](C)(C)c5ccc(OC)cc5)[C@@H]4C)c4ccccc43)cc2)cc1 | 0.357 | 0.377 (inactive) | 0.149 | -0.0891 | 0.283 | 0.417 | -0.337 | 1.22 | 0.531 | 1.09 | 0.215 | 1.06 | 0.246 | 0.599 | 0.995 | 0.894 | -1.41 | 1.36 | 0.526 | 0.362 (inactive)
5 | CC(=O)NCCCC[C@@H]1NC(=O)[C@@H]2C[C@H](C(=O)NCCCCCNC(=O)CS)[C@H](c3cccc(OCCO)c3)N2C1=O | -0.0839 | 0.648 (inactive) | -0.205 | -0.159 | -0.0086 | -0.0704 | -0.0909 | 0.254 | 1.05 | 0.241 | 2 | -0.516 | -0.612 | -1.07 | 1.32 | 0.94 | -0.763 | 1.1 | 0.0847 | -0.125 (inactive)
6 | O=C1c2ccccc2[C@](Cc2ccccc2I)(C(=O)NCCN2CCOCC2)[C@H](c2ccc(CO)cc2)N1C1CCCCC1 | 0.55 | 0.424 (inactive) | 0.323 | -0.052 | 0.548 | 1.41 | 0.382 | 1.31 | 0.67 | 1.15 | 1.77 | 1.19 | 0.991 | 0.927 | 1.34 | 0.804 | 1.34 | 1.36 | 1.16 | -0.147 (inactive)
7 | O=C1C2C=CC(C(O)c3cc(C(F)(F)F)cc(C(F)(F)F)c3)N(n3cnnc3)C2C(=O)N1Cc1ccccc1 (stereo not given) | 0.184 | -0.0461 (inactive) | -0.0391 | 0.392 | 0.68 | 1.58 | -0.0088 | 0.824 | -1.04 | 0.516 | 0.955 | -0.269 | -0.176 | 0.889 | -0.192 | -0.794 | -1.57 | -0.264 | 1.05 | 1.46 (inactive)
8 | [N-]=[N+]=NCc1ccccc1C[C@]1(C(N)=O)COC(c2ccc(OCCCO)cc2)=N1 | 0.624 | 0.155 (inactive) | 0.0225 | 0.106 | 0.656 | 2.24 | 1.29 | 0.48 | -0.846 | 0.556 | 0.0064 | 0.3 | -0.0367 | 0.389 | 1.24 | 0.261 | 0.564 | 0.299 | 0.821 | -2.06 (inactive)
9 | C=CC[C@@]12N=C(c3ccc(OCCCO)cc3)O[C@@H]1c1ccccc1N(C)C2=O | -0.16 | -0.419 (inactive) | 0.0637 | -0.0374 | 0.655 | 2.67 | 0.319 | 1.22 | 0.718 | 0.838 | 2.16 | 1.23 | 0.338 | 0.363 | 1.52 | 1.62 | 1.26 | 0.283 | 0.65 | -4.19 (inactive)
